Common to all, as to set-up: scale not given: direction of the effect not stated beside the values
Experiment [1] has as its target Protein translocase subunit SecA (Escherichia coli (strain K12)) (UniProt P10408). Description: Assay to Identify E. coli SecA ATPase Inhibitors. The experiment is classed as functional. To be noted: 30 µM.
Experiment [2] deals with T1, Ubiquitin-activating enzyme e1, putative (Leishmania donovani (strain BPK282A1)) (UniProt E9BSI1).
T1 sequence (whole entry): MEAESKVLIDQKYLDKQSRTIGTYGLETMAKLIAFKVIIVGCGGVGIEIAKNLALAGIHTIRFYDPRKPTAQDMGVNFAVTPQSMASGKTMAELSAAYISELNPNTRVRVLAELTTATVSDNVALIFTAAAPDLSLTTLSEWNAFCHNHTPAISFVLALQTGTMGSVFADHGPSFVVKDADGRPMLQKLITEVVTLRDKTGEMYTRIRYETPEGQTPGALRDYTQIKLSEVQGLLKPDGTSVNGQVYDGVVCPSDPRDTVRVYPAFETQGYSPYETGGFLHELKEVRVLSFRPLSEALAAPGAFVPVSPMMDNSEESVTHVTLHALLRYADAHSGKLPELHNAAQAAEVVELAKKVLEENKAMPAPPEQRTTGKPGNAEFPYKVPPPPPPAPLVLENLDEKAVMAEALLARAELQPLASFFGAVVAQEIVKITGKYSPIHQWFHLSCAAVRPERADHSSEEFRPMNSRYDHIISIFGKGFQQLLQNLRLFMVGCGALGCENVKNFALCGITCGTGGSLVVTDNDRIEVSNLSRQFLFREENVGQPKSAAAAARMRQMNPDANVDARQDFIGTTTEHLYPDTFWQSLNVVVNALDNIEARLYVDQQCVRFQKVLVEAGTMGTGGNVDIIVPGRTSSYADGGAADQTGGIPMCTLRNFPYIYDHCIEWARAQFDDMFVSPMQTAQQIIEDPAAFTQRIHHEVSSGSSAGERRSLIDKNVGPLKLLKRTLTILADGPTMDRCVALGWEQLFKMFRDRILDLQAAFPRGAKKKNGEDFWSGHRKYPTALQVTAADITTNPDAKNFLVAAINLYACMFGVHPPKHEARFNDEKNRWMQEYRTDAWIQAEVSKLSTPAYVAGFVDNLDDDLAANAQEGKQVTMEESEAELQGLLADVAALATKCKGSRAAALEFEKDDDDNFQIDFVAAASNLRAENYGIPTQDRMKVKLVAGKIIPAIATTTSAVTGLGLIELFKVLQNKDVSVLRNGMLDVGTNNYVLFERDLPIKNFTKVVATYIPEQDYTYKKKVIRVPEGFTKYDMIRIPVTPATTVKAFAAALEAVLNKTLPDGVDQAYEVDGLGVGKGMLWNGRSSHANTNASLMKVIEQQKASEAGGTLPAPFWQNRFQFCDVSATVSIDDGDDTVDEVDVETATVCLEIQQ
Description: Leishmania donovani Ubiquitin Activating Enzyme (LdE1). The experiment is classed as functional. The note with it: 30 µM.

For experiment [3], the target named is Sialic acid-binding Ig-like lectin 9 (Homo sapiens) (UniProt Q9Y336). In words: Hs-Siglec9 ALPHAscreen SOP 20170721. To be noted: 10 µM. For orientation: In Alpha technology, singlet oxygen from a donor bead excites a nearby acceptor bead.
Experiment [4] has as its system Trypanosoma cruzi. In words: Trypanosoma cruzi phosphomannomutase and mannose-1-phosphate guanylyltransferase assay. The experiment is classed as functional. To be noted: 10 µM.
Experiment [5] concerns the target T2, Arginase-2, mitochondrial (Homo sapiens) (UniProt P78540).
T2 sequence (whole entry): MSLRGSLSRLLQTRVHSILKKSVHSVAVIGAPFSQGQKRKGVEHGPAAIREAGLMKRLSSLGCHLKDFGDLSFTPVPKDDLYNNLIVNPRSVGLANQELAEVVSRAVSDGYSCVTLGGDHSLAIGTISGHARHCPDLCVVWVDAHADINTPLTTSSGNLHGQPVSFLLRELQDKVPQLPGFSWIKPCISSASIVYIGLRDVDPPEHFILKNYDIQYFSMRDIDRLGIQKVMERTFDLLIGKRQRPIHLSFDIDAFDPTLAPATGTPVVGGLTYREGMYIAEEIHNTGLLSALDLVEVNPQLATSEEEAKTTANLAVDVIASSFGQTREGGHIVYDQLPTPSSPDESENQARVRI
In words: in vitro enzyme assay to detect the production of urea directly proportional to the activity of Arginase II. Note: in the data most compounds retested in dose-response had high values. The experiment is classed as functional. The note with it: 33.3 µM.

Experiment [6] has as its target T3, Proteasome subunit beta (Trypanosoma cruzi) (UniProt O96673).
T3 sequence (whole entry): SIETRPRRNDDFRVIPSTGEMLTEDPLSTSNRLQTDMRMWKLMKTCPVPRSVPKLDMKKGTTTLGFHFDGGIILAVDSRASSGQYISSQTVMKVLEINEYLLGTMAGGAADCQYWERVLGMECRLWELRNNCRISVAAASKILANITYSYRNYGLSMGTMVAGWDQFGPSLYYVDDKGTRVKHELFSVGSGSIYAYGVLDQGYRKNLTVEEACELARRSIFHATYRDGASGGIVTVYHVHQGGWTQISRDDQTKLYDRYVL
Description: Trypanosoma cruzi proteasome chymotrypsin-like activity (TcProtChymo) assay. Note: in the data most compounds retested in dose-response had high values. The note with it: 9.37 µM. The experiment is classed as functional.

For experiment [7], the species on record is Homo sapiens. Description: To identify inhibition of the IFN signalling (Jak-Stat) pathway via expression of an eGFP reporter gene under the control of an IFN-stimulated response element (ISRE) containing MxA promoter. The experiment is classed as functional. To be noted: 30 µM.
For experiment [8], the target named is T4, Tyrosyl-tRNA synthetase, putative (Trypanosoma cruzi (strain CL Brener)) (UniProt Q4DSP6).
T4 sequence (whole entry): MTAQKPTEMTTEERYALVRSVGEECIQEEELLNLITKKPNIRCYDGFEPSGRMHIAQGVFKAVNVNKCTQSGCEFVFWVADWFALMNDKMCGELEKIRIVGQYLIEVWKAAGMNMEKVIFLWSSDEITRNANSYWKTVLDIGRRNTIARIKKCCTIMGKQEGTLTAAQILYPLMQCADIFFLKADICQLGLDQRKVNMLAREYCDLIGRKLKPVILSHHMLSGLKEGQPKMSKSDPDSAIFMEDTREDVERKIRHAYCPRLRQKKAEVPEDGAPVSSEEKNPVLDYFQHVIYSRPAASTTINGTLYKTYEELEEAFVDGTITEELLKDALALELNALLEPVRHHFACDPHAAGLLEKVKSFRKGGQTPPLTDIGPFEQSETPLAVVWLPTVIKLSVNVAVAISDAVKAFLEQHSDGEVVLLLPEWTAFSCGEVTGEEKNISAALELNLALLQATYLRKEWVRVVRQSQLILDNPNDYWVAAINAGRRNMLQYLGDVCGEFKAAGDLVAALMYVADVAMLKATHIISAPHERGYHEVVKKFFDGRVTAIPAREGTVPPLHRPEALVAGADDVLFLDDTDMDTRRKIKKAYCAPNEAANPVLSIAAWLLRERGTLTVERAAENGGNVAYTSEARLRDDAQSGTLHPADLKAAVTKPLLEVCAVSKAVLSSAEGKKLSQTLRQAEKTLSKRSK
In words: Trypanosoma cruzi tyrosyl tRNA synthetase (TcYRS) _High Tyrosine SOP. Note: in the data most compounds retested in dose-response had high values. The experiment is classed as functional. To be noted: 30 µM.

For experiment [9], the target named is T4, Tyrosyl-tRNA synthetase, putative (Trypanosoma cruzi (strain CL Brener)). Description: Trypanosoma cruzi tyrosyl tRNA synthetase (TcYRS) SOP. The experiment is classed as functional. The note with it: 30 µM.
The target of experiment [10] is Chromo domain-containing protein 1 (Saccharomyces cerevisiae (strain ATCC 204508 / S288c) (Baker's yeast)) (UniProt P32657). In words: ScCHD-1 Enzyme Inhibition Assay. Note: in the data most compounds retested in dose-response had high values. The experiment is classed as functional. The note with it: 30 µM.

For part of these data: Potency and affinity values are given separately.

Sequence of Sialic acid-binding Ig-like lectin 9 (Homo sapiens) (Q9Y336 whole entry): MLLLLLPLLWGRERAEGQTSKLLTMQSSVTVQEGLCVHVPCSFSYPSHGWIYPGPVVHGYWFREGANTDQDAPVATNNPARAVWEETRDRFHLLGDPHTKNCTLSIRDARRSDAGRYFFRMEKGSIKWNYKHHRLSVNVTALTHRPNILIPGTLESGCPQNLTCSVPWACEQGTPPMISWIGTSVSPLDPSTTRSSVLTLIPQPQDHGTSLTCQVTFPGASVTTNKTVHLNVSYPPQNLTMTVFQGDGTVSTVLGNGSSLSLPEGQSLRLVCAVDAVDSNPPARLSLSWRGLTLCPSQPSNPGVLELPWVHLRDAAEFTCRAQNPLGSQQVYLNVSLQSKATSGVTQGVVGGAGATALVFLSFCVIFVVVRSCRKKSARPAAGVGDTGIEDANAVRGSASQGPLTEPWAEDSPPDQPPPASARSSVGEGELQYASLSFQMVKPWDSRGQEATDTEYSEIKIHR
Sequence of Protein translocase subunit SecA (Escherichia coli (strain K12)) (P10408 whole entry): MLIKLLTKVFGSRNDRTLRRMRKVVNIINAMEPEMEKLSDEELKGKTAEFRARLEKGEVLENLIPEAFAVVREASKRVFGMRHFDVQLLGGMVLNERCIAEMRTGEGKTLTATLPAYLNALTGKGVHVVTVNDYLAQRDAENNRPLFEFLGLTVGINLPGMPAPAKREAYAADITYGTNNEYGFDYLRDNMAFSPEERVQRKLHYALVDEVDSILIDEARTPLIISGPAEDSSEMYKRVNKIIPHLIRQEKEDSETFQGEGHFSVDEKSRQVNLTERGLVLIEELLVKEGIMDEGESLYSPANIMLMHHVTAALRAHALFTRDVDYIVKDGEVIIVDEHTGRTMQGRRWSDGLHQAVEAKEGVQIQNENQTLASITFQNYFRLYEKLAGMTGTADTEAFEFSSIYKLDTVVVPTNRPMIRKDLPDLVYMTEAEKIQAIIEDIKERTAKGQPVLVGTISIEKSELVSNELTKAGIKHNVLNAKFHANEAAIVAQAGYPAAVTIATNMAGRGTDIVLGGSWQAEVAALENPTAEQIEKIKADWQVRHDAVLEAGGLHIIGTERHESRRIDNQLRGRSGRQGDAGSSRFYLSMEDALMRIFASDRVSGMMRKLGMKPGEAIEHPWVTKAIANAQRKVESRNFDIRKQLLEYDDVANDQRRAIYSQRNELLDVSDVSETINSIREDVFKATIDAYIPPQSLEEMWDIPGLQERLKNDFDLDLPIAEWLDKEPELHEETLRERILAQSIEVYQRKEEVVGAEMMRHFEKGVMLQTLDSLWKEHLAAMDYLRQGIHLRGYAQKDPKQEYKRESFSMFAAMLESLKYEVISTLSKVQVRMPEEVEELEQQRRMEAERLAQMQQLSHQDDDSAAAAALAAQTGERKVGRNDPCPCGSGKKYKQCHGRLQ
Sequence of Chromo domain-containing protein 1 (Saccharomyces cerevisiae (strain ATCC 204508 / S288c) (Baker's yeast)) (P32657 whole entry, the tested form may be a part): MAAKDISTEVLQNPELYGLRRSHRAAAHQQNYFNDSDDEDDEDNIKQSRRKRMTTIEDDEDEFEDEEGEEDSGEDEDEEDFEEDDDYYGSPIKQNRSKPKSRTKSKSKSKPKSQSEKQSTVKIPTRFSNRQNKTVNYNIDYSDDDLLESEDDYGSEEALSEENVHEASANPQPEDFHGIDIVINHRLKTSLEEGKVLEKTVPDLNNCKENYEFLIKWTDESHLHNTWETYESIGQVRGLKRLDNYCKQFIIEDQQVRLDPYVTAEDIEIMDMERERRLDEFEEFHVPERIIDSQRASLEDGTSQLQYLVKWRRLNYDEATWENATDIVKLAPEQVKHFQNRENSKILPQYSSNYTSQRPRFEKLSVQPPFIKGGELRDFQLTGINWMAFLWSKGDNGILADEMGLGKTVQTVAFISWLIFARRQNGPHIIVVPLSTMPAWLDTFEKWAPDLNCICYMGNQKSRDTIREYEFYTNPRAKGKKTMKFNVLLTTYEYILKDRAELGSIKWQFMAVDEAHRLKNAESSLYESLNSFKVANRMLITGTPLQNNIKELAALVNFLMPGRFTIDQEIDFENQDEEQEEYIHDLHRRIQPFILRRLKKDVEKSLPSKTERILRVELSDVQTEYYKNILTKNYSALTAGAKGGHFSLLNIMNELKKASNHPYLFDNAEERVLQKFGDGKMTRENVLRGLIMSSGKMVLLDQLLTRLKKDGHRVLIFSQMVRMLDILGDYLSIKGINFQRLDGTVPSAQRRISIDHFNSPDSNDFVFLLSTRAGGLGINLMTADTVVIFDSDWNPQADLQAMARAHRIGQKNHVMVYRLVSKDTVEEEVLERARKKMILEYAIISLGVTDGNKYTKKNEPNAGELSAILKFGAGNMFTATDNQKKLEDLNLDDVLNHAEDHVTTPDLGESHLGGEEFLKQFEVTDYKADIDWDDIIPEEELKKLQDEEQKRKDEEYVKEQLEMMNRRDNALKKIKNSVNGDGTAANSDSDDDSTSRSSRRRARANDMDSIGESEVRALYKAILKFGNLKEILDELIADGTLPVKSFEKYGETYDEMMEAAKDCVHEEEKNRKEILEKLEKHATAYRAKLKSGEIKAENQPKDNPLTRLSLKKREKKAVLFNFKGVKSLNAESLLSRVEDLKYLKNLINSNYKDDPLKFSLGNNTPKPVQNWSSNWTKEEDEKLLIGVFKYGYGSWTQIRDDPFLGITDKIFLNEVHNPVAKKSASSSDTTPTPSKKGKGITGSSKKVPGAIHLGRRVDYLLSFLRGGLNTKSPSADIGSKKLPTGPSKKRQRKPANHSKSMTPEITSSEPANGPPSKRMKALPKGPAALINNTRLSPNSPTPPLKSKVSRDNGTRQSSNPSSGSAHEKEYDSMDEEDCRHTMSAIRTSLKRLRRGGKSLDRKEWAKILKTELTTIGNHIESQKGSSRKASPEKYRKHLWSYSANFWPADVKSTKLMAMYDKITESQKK

Turning to `CCn1ccnc1CN1CCN(CC(O)Cn2cccn2)CC1` (stereo not given), the Percent Effect was -5.85% in [1]; 0% in experiment [2]; -2.48% in experiment [3]; -1.97% in experiment [4]; -4.51% in experiment [5]; 11% in [6]. The Percent Effect in experiment [7] is 18.6%; in experiment [8], -0.478%; in experiment [9], 6.02%; in experiment [10], 1.41%.
`Cc1cnn(CC2CN(CC(=O)NCCc3cccs3)CCO2)c1` (stereo not given): the Percent Effect in [1] was -3.45%; in experiment [2] it was 0%; in experiment [3], 6.55%; in experiment [4], -4.62%; in [5] it was 0.887%; in experiment [6], 3.48%. In addition, the Percent Effect in experiment [7] is 9.62%; in [8], 4.74%; in experiment [9] it was -2.56%; in [10], -0.407%.
For `c1cnn(CCNCc2csc(-c3ccsc3)n2)c1`, the Percent Effect was -6.54% in [1]; -12.8% in [2]; -10.8% in experiment [3]; -5.92% in experiment [4]; -1.23% in [5]; 20.6% in experiment [6]. The Percent Effect in [7] is 24.6%; in [8] it was -6.22%; in experiment [9] it was -1.21%; in [10], 0.287%.
For `Cc1cc(-c2cnn(CCNC(=O)C3CC3)c2C2CC2)on1`, the Percent Effect was -4.16% in experiment [1]; 4% in experiment [2]; -5.41% in experiment [3]; -1.77% in experiment [4]; -1.77% in experiment [5]; 5.91% in [6]. For the same molecule, the Percent Effect in experiment [7] was 17.8%; in experiment [8], -3.17%; in [9] it was 0%; in experiment [10], -25.2%.
On to `COc1ccc(C(=O)N2CC[C@H](CO)[C@H](O)C2)c(C)c1`, for which the Percent Effect is -7.05% in experiment [1]; 5.41% in experiment [2]; 10.7% in [3]; 9.02% in [4]; 16.4% in experiment [5]; 10.1% in experiment [6]. In addition, the Percent Effect in experiment [7] is 0.399%; in experiment [8], 7.98%; in experiment [9], 9.76%; in experiment [10], -7.71%.
As to `CN1CCN(C(=O)c2cccc(OCc3cscn3)c2)CC1`, the Percent Effect is -6.48% in [1]; 2.56% in [2]; -10.9% in experiment [3]; -3.1% in [4]; -0.41% in experiment [5]; -1.62% in experiment [6]. Also, the Percent Effect is 19.3% in [7], 0.478% in experiment [8], 6.02% in experiment [9] and 5.6% in [10].
With `CC(C(=O)N1CCCC1)N1CCC(c2nccn2CC2CCC2)CC1` (stereo not given), the Percent Effect in experiment [1] was -7.94%; in experiment [2] it was 0%; in [3], -0.943%; in experiment [4], -1.07%; in experiment [5], 0.35%; in experiment [6], 1.71%. Besides, the Percent Effect was found to be 1.41% in experiment [7], 9.04% in experiment [8], 12.2% in experiment [9] and 2.51% in experiment [10].
As for `Cc1ccc(Cl)cc1N1CCC(CNC(=O)CCn2ccnc2)C1` (stereo not given), the Percent Effect is -4.06% in experiment [1]; 5.13% in experiment [2]; -8.73% in experiment [3]; 10.8% in [4]; 2.05% in experiment [5]; 12.2% in experiment [6]. For the same molecule, the Percent Effect in [7] was 9.72%; in experiment [8], 12.9%; in experiment [9], 22.9%; in experiment [10] it was -4.33%.
For `Cc1cc(C2CCCN2CCCS(=O)(=O)c2ccccc2)no1` (stereo not given), the Percent Effect in experiment [1] is -1.74%; in [2], 5.13%; in experiment [3], 19.5%; in experiment [4] it was -1.41%; in experiment [5] it was -1.23%; in experiment [6] it was -8.11%. The Percent Effect in experiment [7] is 8.46%; in experiment [8], 3.35%; in experiment [9], 8.43%; in experiment [10], -1.93%.
Take `Cc1ccc(S(=O)(=O)N2CCC3(CC(C(=O)NCC4CC4)=NO3)C2)cc1` (stereo not given): the Percent Effect in experiment [1] was -5.9%; in experiment [2] it was 6.49%; in experiment [3] it was -4.73%; in experiment [4], -4.38%; in experiment [5], 0%; in [6] it was 18.3%. Also, the Percent Effect was 5.59% in [7], 1.58% in experiment [8], 7.69% in experiment [9] and -3.09% in [10].
As to `O=C1NCc2ccc(NC(=O)C3CCCN3c3nccs3)cc21` (stereo not given), the Percent Effect was 0.371% in experiment [1]; -7.69% in experiment [2]; 12.8% in [3]; 0.0939% in experiment [4]; -1.23% in experiment [5]; 1.96% in [6]. For the same molecule, the Percent Effect is -7.22% in experiment [7], -0.478% in [8], -6.02% in experiment [9] and 105% in [10].
Take `CC(C)c1cc(C(F)(F)F)n2nc(CCC(=O)O)nc2n1`: the Percent Effect in [1] was 1.24%; in experiment [2] it was 14.7%; in [3] it was -8.51%; in [4] it was -3.94%; in experiment [5] it was 2.65%; in [6], 10.5%. Further, the Percent Effect is 19.8% in [7], 6.35% in [8], 7.5% in [9] and -17.9% in experiment [10].

(Values after ChEMBL document CHEMBL3988442, “University of Dundee, Small-Polar-MMV Screening Library” (2021).)
